Measurements from the supplement of paper PMC10127200.
Structures can show the parent of a compound that is named as a salt.

What follows are molecules tested on 786-O (assay: Euclidean distance of Cell Painting phenotypic profile (signed KS, 77 features) to DMSO centroid (dimensionless distance); 5 or 10 uM (library dependent); higher = stronger phenotypic change vs DMSO (phenoactivity)). Conditions: 48 h.
Outline: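 Five cancer lines and a healthy fibroblast line received library compounds at 10 or 5 uM (library-dependent, 0.1% DMSO final) for 48 h. Stained cells were imaged confocally at 20X (9 fields/well). Harmony extracted 77 features, each scored as a signed Kolmogorov-Smirnov statistic against same-plate vehicle wells. Profiles were plate-position corrected, correlation-weighted and replicate-averaged at the top dose. Phenoactivity is the Euclidean distance from each profile to the median vehicle profile.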
For `C/C=C(/C)C(=O)O[C@H]1[C@H](OC(C)=O)[C@@]2(CO)C(CC1(C)C)C1=CCC3[C@@]4(C)CCC(O[C@@H]5O[C@H](C(=O)O)[C@@H](O[C@@H]6O[C@H](CO)[C@@H](O)[C@H](O)[C@H]6O)[C@H](O)[C@H]5O[C@@H]5O[C@H](CO)[C@@H](O)[C@H](O)[C@H]5O)[C@](C)(CO)C4CC[C@@]3(C)[C@]1(C)C[C@H]2O.C/C=C(\C)C(=O)O[C@H]1[C@H](OC(C)=O)[C@@]2(CO)C(CC1(C)C)C1=CCC3[C@@]4(C)CCC(O[C@@H]5O[C@H](C(=O)O)[C@@H](O[C@@H]6O[C@H](CO)[C@@H](O)[C@H](O)[C@H]6O)[C@H](O)[C@H]5O[C@@H]5O[C@H](CO)[C@@H](O)[C@H](O)[C@H]5O)[C@](C)(CO)C4CC[C@@]3(C)[C@]1(C)C[C@H]2O` (stereo not given in full) [Escin], the Euclidean distance was 1.14.
With `OC(CNCC(O)C1CCc2cc(F)ccc2O1)C1CCc2cc(F)ccc2O1` (stereo not given) [Nebivolol] the Euclidean distance was 1.39.
Molecule `COc1ccc(C[C@H](NC(=O)[C@H](C)NC(=O)CN2CCOCC2)C(=O)N[C@@H](Cc2ccccc2)C(=O)[C@@]2(C)CO2)cc1` has an Euclidean distance of 5.28.
`CC(C)N(CCCNC(=O)Nc1ccc(C(C)(C)C)cc1)C[C@H]1O[C@@H](n2ccc3c(N)ncnc32)[C@H](O)[C@@H]1O` was tested, and the Euclidean distance was 1.04.
Molecule `O=C(Nc1ncc(SCCN2CCCC2)s1)[C@]1(c2ccc(S(=O)(=O)C3CC3)cc2)C[C@H]1C1CCCCC1` has an Euclidean distance of 5.07.
Work on `CCOC(=O)CC(=O)N1CCSC1COc1ccccc1OC` (stereo not given) [Moguisteine] yielded an Euclidean distance of 1.45.
Work on `COc1cc(N2CCC(N3CCN(C)CC3)CC2)ccc1Nc1ncc(Cl)c(Nc2ccccc2P(C)(C)=O)n1` yielded an Euclidean distance of 1.49.
For `CC(C)c1cc(C(C)C)c(CC(=O)NS(=O)(=O)Oc2c(C(C)C)cccc2C(C)C)c(C(C)C)c1` [Avasimibe], the Euclidean distance was 4.24.
With `C#Cc1cccc(Nc2ncnc3cc(OCCOC)c(OCCO)cc23)c1` the Euclidean distance was 1.88.
Molecule `CC1(C)S[C@@H]2[C@H](NC(=O)C(c3ccccc3)S(=O)(=O)O)C(=O)N2[C@H]1C(=O)O` (stereo not given in full) [Sulbenicillin Sodium] has an Euclidean distance of 0.75.
Molecule `COc1cc2/c(=N/c3ccc(Br)cc3F)nc[nH]c2cc1OCC1CCN(C)CC1` [Vandetanib (ZD6474)] has an Euclidean distance of 1.3.
Work on `Cc1ccc(NC(=O)c2cccc(C(C)(C)C#N)c2)cc1Nc1ccc2ncn(C)c(=O)c2c1` yielded an Euclidean distance of 1.3.
Molecule `C[C@]12CC[C@@H]3c4ccc(O)cc4C[C@@H](CCCCCCCCC[S+]([O-])CCCC(F)(F)C(F)(F)F)[C@H]3[C@@H]1CC[C@@H]2O` (stereo not given in full) [Fulvestrant] has an Euclidean distance of 1.83.
For `CC[C@H](Nc1ncnc2[nH]cnc12)c1nc2cccc(F)c2c(=O)n1-c1ccccc1` [CAL-101 (Idelalisib. GS-1101)], the Euclidean distance was 1.28.
In the case of `CCN1CCN(Cc2ccc(Nc3ncc(F)c(-c4cc(F)c5nc(C)n(C(C)C)c5c4)n3)nc2)CC1` [Abemaciclib], the Euclidean distance was 4.11.
Work on `O=c1c(-n2ccnn2)c[nH]n1-c1cc(N2CCOCC2)ncn1` [Molidustat (BAY 85-3934)] yielded an Euclidean distance of 1.15.
For `O=c1ccn([C@@H]2O[C@H](CO)[C@@H](O)[C@H]2O)c(=O)[nH]1` [Uridine], the Euclidean distance was 1.22.
With `CN1CCN(C2=Nc3cc(Cl)ccc3Nc3ccccc32)CC1` [Clozapine] the Euclidean distance was 1.75.
`C[C@@H]1COCCN1c1cc(C2([S@](C)(=N)=O)CC2)nc(-c2cc[nH]c3nccc2-3)n1` gave an Euclidean distance of 2.52.
Molecule `CCCC(=O)O[C@]1(C(=O)COC(C)=O)CC[C@H]2[C@@H]3C[C@H](F)C4=CC(=O)C=C[C@]4(C)[C@@]3(F)[C@@H](O)C[C@@]21C` [Difluprednate] has an Euclidean distance of 1.73.
`CCCNCC(O)COc1ccccc1C(=O)CCc1ccccc1` (stereo not given) [Propafenone HCl] gave an Euclidean distance of 1.59.
Work on `CN1CCN(CC/C=C2/c3ccccc3Sc3ccc(S(=O)(=O)N(C)C)cc32)CC1` [Thiothixene] yielded an Euclidean distance of 2.81.
With `Cc1cn(-c2cc(NC(=O)c3ccc(C)c(Nc4nccc(-c5cccnc5)n4)c3)cc(C(F)(F)F)c2)cn1` [Nilotinib (AMN-107)] the Euclidean distance was 2.33.
`COc1ccc(-c2cc3c(C)nc(N)nc3n([C@H]3CC[C@H](OCCO)CC3)c2=O)cn1` showed an Euclidean distance of 4.94.
With `C[C@]1(COc2ccc(N3CCC(Oc4ccc(OC(F)(F)F)cc4)CC3)cc2)Cn2cc([N+](=O)[O-])nc2O1` [Delamanid] the Euclidean distance was 0.922.
Work on `Cc1cc2c(cc1CC(=O)c1sccc1S(=O)(=O)Nc1onc(C)c1Cl)OCO2` [Sitaxentan sodium] yielded an Euclidean distance of 0.839.
`CC(C)N(CCC(=O)c1ccc2ccccc2c1)Cc1ccccc1` gave an Euclidean distance of 1.68.
Work on `O=C1CCCC(=O)C1C(=O)c1ccc(C(F)(F)F)cc1[N+](=O)[O-]` [Nitisinone] yielded an Euclidean distance of 1.12.
Molecule `CCOC(=O)C1=C(C)NC(C)=C(C(=O)OC)C1c1cccc([N+](=O)[O-])c1` (stereo not given) [Nitrendipine] has an Euclidean distance of 1.
Work on `C/C(=C\C(=O)OCCCCCCCCC(=O)O)C[C@@H]1OC[C@H](C[C@@H]2O[C@H]2[C@@H](C)[C@H](C)O)[C@@H](O)[C@H]1O` [Mupirocin calcium] yielded an Euclidean distance of 1.28.
Molecule `CN[C@@H](C)C(=O)N[C@H]1CN(C(=O)CC(C)C)CC[C@H]2CC[C@@H](C(=O)NC(c3ccccc3)c3ccccc3)N2C1=O` has an Euclidean distance of 1.44.
`C[C@H]1COc2c(N3CCN(C)CC3)c(F)cc3c(=O)c(C(=O)O)cn1c23` [Levofloxacin hydrate] showed an Euclidean distance of 1.06.
With `O=C(Nc1ccccc1)OCC(CN1CCCCC1)OC(=O)Nc1ccccc1` (stereo not given) [Diperodon HCl] the Euclidean distance was 1.03.
`CC(C)Oc1ccc2c(=O)c(-c3ccccc3)coc2c1` [Ipriflavone (Osteofix)] showed an Euclidean distance of 1.22.
`CC(=O)[C@H]1CC[C@H]2[C@@H]3CC=C4C[C@@H](O)CC[C@]4(C)[C@H]3CC[C@]12C` [Pregnenolone] was tested, and the Euclidean distance was 1.29.
Work on `CC(C)CC(N)=O` [Isovaleramide] yielded an Euclidean distance of 1.41.
In the case of `CCCN1CCCC[C@H]1C(=O)Nc1c(C)cccc1C` [Ropivacaine], the Euclidean distance was 1.19.
`Cc1cnc(-c2cc(N3CCN(C(=O)CCS(C)(=O)=O)CC3)ncc2Cl)c(C)c1` gave an Euclidean distance of 0.761.
`COc1ccccc1N1CCN(CCCNc2cc(=O)n(C)c(=O)n2C)CC1` [Urapidil HCl] was tested, and the Euclidean distance was 1.39.
`OCCN1CCN(CCCN2c3ccccc3Sc3ccc(C(F)(F)F)cc32)CC1` [Fluphenazine dihydrochloride] was tested, and the Euclidean distance was 1.98.
